# CYP2C9 inh – human CYP2C9 inhibition; CYP2C9 Supersomes, luciferin-H conversion, luminescence; inhibition, % at 5 µM; 96,000 compounds, 20% hits; AID 777;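 active means blocking of liver enzyme CYP2C9 beyond about 50% at 5 µM, limit read from the data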
# CYP2C9 act – increases human cytochrome P450 2C9 activity; P11712; recombinant CYP2C9, luciferin-H conversion, luminescence; active compounds read high; factor 1 = untreated enzyme, 0 = blocked; activation factor at 5 µM; 96,000 compounds, 1.4% hits;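 active means activation factor of 2 or more for CYP2C9 at a 5 µM dose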;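 further: 0 = sulfaphenazole-blocked wells and 1 = vehicle-only wells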
# Cav3 T inh – human Cav3.2 channel inhibition, primary screen; O95180; Cav3.2-expressing cells, Fluo-4 calcium fluorescence FDSS; active compounds read low; B-score at 10 µM; 100,000 compounds, 4% hits;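 active means single-dose well whose peak fluorescence ratio is a statistical outlier from its plate by either plate-standardised score or position-corrected B-score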
# CYP2C19 inh – inhibitors of human CYP2C19. P33261. 96,000 compounds, 21% hits. inhibition, % at 5 µM. CYP2C19 Supersomes, luciferin-H EGE luminescence, 30 min;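 active means CYP2C19 inhibition above a set limit at 5 µM in the primary screen, cut at about 50% in these data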;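 further: plate controls were negative control wells for no effect and 2.5 mM tranylcypromine positive control for full effect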
# CYP2C19 activ – increases human CYP2C19 enzyme activity; P33261; recombinant CYP2C19, luciferin-H EGE luminescence; active compounds read high; 0 = fully inhibited enzyme, 1 = untreated enzyme; activation factor at 5 µM; 96,000 tested, under 10 active;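 active means activation factor of at least 2 at 5 µM in the primary screen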;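 further: 0 = wells with 2.5 mM tranylcypromine and 1 = vehicle-only wells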
# Starred values were filed as active, the others as inactive; x = not tested or not shown. Compounds with a hit are over-represented: about 27% of the library has one in this group of screens.
SMILES,CYP2C9 inh,CYP2C9 act,Cav3 T inh,CYP2C19 inh,CYP2C19 activ
CCN(CC)S(=O)(=O)c1ccc(O)c(C(=O)OCC(=O)N(C)Cc2ccccc2)c1,75.1*,0.2,-1.46,30.7,0.7
CCCc1cc(=O)n2[nH]c(Cc3ccccc3)nc2n1,26.6,0.7,0.756,-2.9,1
N#CC1=C(SCc2ccccc2)NC(=O)CC1c1ccc(O)cc1 (stereo not given),52.9*,0.5,0.0755,64.8*,0.4
N#CCCn1c(SCC(=O)N2CCN(S(=O)(=O)c3ccccc3)CC2)nc2ccccc21,10.4,0.9,0.636,-4.2,1
O=C(NC1(C(F)(F)F)N=C(c2ccccc2)NC1=O)c1ccc(Cl)cc1Cl (stereo not given),16.4,0.8,0.175,23.3,0.8
COCCN1C(=O)C(=O)/C(=C(/O)c2cccc(S(=O)(=O)N(C)C)c2)C12C(=O)N(C)c1ccccc12 (stereo not given),83.5*,0.2,0.109,-15.9,1.2
NC(=O)CNC1CC(=O)N(CCc2ccccc2)C1=O (stereo not given),6.7,0.9,0.413,13.5,0.9
CCOc1ccccc1C1C2C(=O)N(c3ccccc3)C(=O)C2ON1c1ccccc1 (stereo not given),50.7*,0.5,-0.0259,20.8,0.8
Cc1ccccc1S(=O)(=O)Cc1ccc(C(=O)N2CCN(c3cccc(C)c3C)CC2)o1,73.3*,0.3,-2.11,49.3,0.5
CCOC(=O)N1CCN(C(=O)c2ccc3c(=O)n(Cc4ccccc4)c(=S)[nH]c3c2)CC1,29.4,0.7,-2.76,35.5,0.6
CC(C)CCN1C(=O)c2ccc(C(=O)OCn3nnc4ccccc4c3=O)cc2C1=O,10.5,0.9,-0.00809,8.0,0.9
CCOc1ccc(-c2csc(C3COc4ccccc4O3)n2)cc1 (stereo not given),x,x,0.222,x,x
Cc1cc(C(=O)COc2cccc(-n3cnnn3)c2)c(C)n1-c1ccccc1,22.1,0.8,-0.751,86.1*,0.1
Cc1nc(COC(=O)c2ccc(CO)cc2)cs1,29.6,0.7,-0.014,64.0*,0.4
COCCCNC(=S)NC1CC2CCCC(C1)N2Cc1cccs1 (stereo not given),14.5,0.9,1.28,1.4,1
COc1ccc(CN2CCC(CNC(=O)NC3CCCCC3)CC2)cc1,-0.9,1,1.37,4.2,1
COc1ccc(Nc2nnc(SCC(=O)Nc3cc(C)on3)s2)cc1,6.7,0.9,0.289,-8.5,1.1
Cc1cc(C)c2c(N)c(S(=O)(=O)c3ccccc3)sc2n1,-196.2,3*,-0.0572,55.6*,0.4
Cc1cccc(CCN2CCC(C(=O)c3ccc(NS(C)(=O)=O)cc3)CC2)n1,x,x,-0.8,x,x
C=CCNCCCCOc1ccc(C)cc1[N+](=O)[O-],6.9,0.9,-0.378,5.8,0.9
O=C(NC1CCCCC1)c1noc2c1CCCCC2,20.4,0.8,-0.0603,94.3*,0.1
CC(C)NC(=O)c1onc(CSc2ccc(Cl)cc2)c1C(=O)NC(C)C,x,x,-3.67,x,x
COC(=O)c1[nH]c2ccccc2c1NC(=O)CN1CCC(C(N)=O)(N2CCCCC2)CC1,48.6,0.5,1.14,17.7,0.8
CC(=O)Nc1nc(C)c(-c2csc(Nc3ccc(O)cc3)n2)s1,76.0*,0.2,0.665,5.5,0.9
O=C(CN(C(=O)c1ccc2c(c1)OCCO2)c1ccccc1)NCC1CCCO1 (stereo not given),65.5*,0.3,1,41.5,0.6
SMILES,CYP2C9 inh,CYP2C9 act,Cav3 T inh,CYP2C19 inh,CYP2C19 activ
CCC(=O)N(CCC(c1ccccc1)c1ccco1)Cc1cccs1 (stereo not given),69.0*,0.3,-9.38*,36.1,0.6
Cn1c(SCC(=O)c2ccc3c(c2)OCO3)nnc1-c1ccccn1,15.3,0.8,2,51.5*,0.5
COC(=O)C1CCN(C(=O)C(C)Oc2ccc(Cl)cc2Cl)CC1 (stereo not given),18.5,0.8,-0.826,89.6*,0.1
Cc1cc(C)nc(Sc2ccc3nnc(C(F)(F)C(F)(F)C(F)(F)F)n3n2)n1,63.4*,0.4,0.394,58.1*,0.4
COC(=O)c1ccccc1NC(=O)C12CC3CC(C1)CC(n1cnc(Cl)n1)(C3)C2,x,x,-2.71,x,x
Cc1ccccc1NC(=O)CSc1nc2ccccc2o1,10.3,0.9,0.28,59.0*,0.4
Clc1ccc(C2CC(c3ccccc3)Nc3ncnn32)cc1 (stereo not given),32.4,0.7,-0.286,75.3*,0.2
O=C(Nc1c2c(nn1-c1ccc(F)cc1)CSC2)c1ccc(S(=O)(=O)N2CCOCC2)cc1,36.7,0.6,-5.58*,12.8,0.9
CCc1ccc(N2CCCn3c2nc2c3c(=O)n(CCN3CCOCC3)c(=O)n2C)cc1,6.7,0.9,x,7.3,0.9
Cn1c(SCc2ccc(F)cc2)nnc1-c1ccccn1,5.0,0.9,x,87.6*,0.1
CN1C(C(=O)NCc2cccc(Br)c2)CC2Cn3c(nc4cc(Cl)c(Cl)cc43)C21 (stereo not given),x,x,-0.701,x,x
c1ccc(CC2CCN(C3=Nc4cccc5cccc3c45)CC2)cc1,-4.1,1,x,86.7*,0.1
CC(=O)N(CN1C(=O)c2ccccc2C1=O)c1ccccc1,28.8,0.7,0.761,59.3*,0.4
COCC(=O)NC1CCN(C(=O)Nc2ccc(Br)cc2)CC1,-11.8,1.1,0.558,-4.3,1
O=C(Nc1ccccc1)N1CCN(c2cccc(C(F)(F)F)c2)CC1,-100.0,2*,-3.91,58.3*,0.4
O=C(c1ccc(F)cc1)c1cn[nH]c1-c1ccccc1O,12.8,0.9,1.44,31.5,0.7
COc1ccccc1CC(=O)Nc1ccccc1O,-245.1,3.5*,0.0161,61.9*,0.4
COc1ccc(-c2n[nH]c(C(F)(F)F)c2-c2cc3ccccc3o2)c(O)c1,90.4*,0.1,-0.907,20.2,0.8
Cc1cccc(-c2c3c(=O)n(C)c(=O)n(C)c3cn2-c2ccccc2O)c1,71.3*,0.3,-0.86,8.5,0.9
O=C(NCCN1CCCC1)c1cc(-c2ccncc2)nc2ccc(S(=O)(=O)N3CCOCC3)cc12,32.0,0.7,0.185,40.0,0.6
Cc1ccc(OCC(=O)Nc2ccc(N3CCCC3)cc2)cc1C,-12.4,1.1,1.21,-13.2,1.1
Cn1ccnc1SCC(=O)NC1CC1,16.5,0.8,-0.017,-15.1,1.2
CCn1cc(C(=O)NCC2CCCO2)c(=O)c2cc(S(=O)(=O)N(C)C3CCCCC3)ccc21 (stereo not given),61.1*,0.4,-0.873,21.5,0.8
CCOC(=O)c1ccc(NC(=O)CC2Sc3ncnn3C2=O)cc1 (stereo not given),13.0,0.9,x,-3.9,1
CCOc1ccc(-n2c(SCC(=O)NCc3ccco3)nc3c(c2=O)SCC3)cc1,62.3*,0.4,0.599,26.0,0.7
O=C(NCCCN1CCOCC1)[C@@H]1CSC2c3ccccc3C(=O)N21 (stereo not given in full),-17.7,1.2,-0.266,-5.5,1.1

# High-throughput results: PubChem BioAssay, several laboratories
